# Reference: the supplement of paper PMC8728848
# This excerpt belongs to a sample that is enriched for the strongest signals.
# B1: CBP21 (Serratia marcescens), O83009 (protein)
# chain: MNKTSRTLLSLGLLSAAMFGVSQQANAHGYVESPASRAYQCKLQLNTQCGSVQYEPQSVEGLKGFPQAGPADGHIASADKSTFFELDQQTPTRWNKLNLKTGPNSFTWKLTARHSTTSWRYFITKPNWDASQPLTRASFDLTPFCQFNDGGAIPAAQVTHQCNIPADRSGSHVILAVWDIADTANAFYQAIDVNLSK
# Columns and labels:
# Test in all cases: glycan array binding signal (z-score within array); higher = stronger binding
# Conditions in all cases: glycan notation: IUPAC condensed, linker removed
# [1] = molecular target: Fuc(a1-2)Gal(b1-3)GlcNAc(b1-2)Man(a1-3)[Fuc(a1-2)Gal(b1-3)GlcNAc(b1-2)Man(a1-6)]Man(b1-4)GlcNAc(b1-4)GlcNAc
# Procedure, shortened: (§1)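 Glycan array binding is given as a within-array Z-score, which can be read as non-binding when negative. The arrays, 3228 of them, came from the Consortium for Functional Glycomics database and were retained only where the protein sequence was available. Z-scores were averaged across arrays of the same protein sequence at different concentrations or buffers and across linkers.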
# [2] = molecular target: Fuc(a1-2)Gal(b1-4)GlcNAc6S
# Procedure, shortened: as §1
# [3] = molecular target: Fuc(a1-2)Gal(b1-4)[Fuc(a1-3)]GlcNAc(b1-2)[Fuc(a1-2)Gal(b1-4)[Fuc(a1-3)]GlcNAc(b1-4)]Man(a1-3)[Fuc(a1-2)Gal(b1-4)[Fuc(a1-3)]GlcNAc(b1-2)Man(a1-6)]Man(b1-4)GlcNAc(b1-4)GlcNAc
# Procedure, shortened: as §1
# [4] = molecular target: Fuc(a1-2)Gal(b1-4)[Fuc(a1-3)]GlcNAc(b1-3)Gal(b1-4)[Fuc(a1-3)]GlcNAc(b1-3)Gal(b1-4)[Fuc(a1-3)]GlcNAc
# Procedure, shortened: as §1
# [5] = molecular target: Fuc(a1-2)Gal6S(b1-3)GlcNAc
# Procedure, shortened: as §1
# [6] = molecular target: Fuc(a1-2)[Gal(a1-3)]Gal(b1-4)GlcNAc(b1-3)[Fuc(a1-2)[Gal(a1-3)]Gal(b1-4)GlcNAc(b1-6)]GalNAc
# Procedure, shortened: as §1
# [7] = molecular target: Fuc(a1-2)[GalNAc(a1-3)]Gal(b1-4)Glc
# Procedure, shortened: as §1
# [8] = molecular target: Fuc(a1-2)[GalNAc(a1-3)]Gal(b1-4)GlcNAc(b1-2)Man(a1-3)[Fuc(a1-2)[GalNAc(a1-3)]Gal(b1-4)GlcNAc(b1-2)Man(a1-6)]Man(b1-4)GlcNAc(b1-4)[Fuc(a1-6)]GlcNAc
# Procedure, shortened: as §1
# [9] = molecular target: Fuc(a1-3)[Gal(b1-4)]GlcNAc(b1-2)Man(a1-3)[Fuc(a1-3)[Gal(b1-4)]GlcNAc(b1-2)Man(a1-6)]Man(b1-4)GlcNAc(b1-4)GlcNAc
# Procedure, shortened: as §1
# [10] = molecular target: Fuc(a1-3)[Gal(b1-4)]GlcNAc(b1-3)Gal(b1-4)[Fuc(a1-3)]GlcNAc(b1-3)Gal(b1-4)[Fuc(a1-3)]GlcNAc
# Procedure, shortened: as §1
# [11] = molecular target: Fuc(a1-3)[Gal(b1-4)]GlcNAc(b1-3)GalNAc
# Procedure, shortened: as §1
# Gal(a1-3)Gal = molecular target: Gal(a1-3)Gal
# Procedure, shortened: as §1
# [12] = molecular target: Gal(b1-3)GalNAc(a1-3)[Fuc(a1-2)]Gal(b1-4)Glc
# Procedure, shortened: as §1
# Gal(b1-3)GlcNAc = molecular target: Gal(b1-3)GlcNAc
# Procedure, shortened: as §1
# [13] = molecular target: Gal(b1-3)GlcNAc(a1-3)Gal(b1-4)GlcNAc
# Procedure, shortened: as §1
# [14] = molecular target: Gal(b1-3)GlcNAc(b1-3)Gal(b1-4)GlcNAc(b1-2)[Gal(b1-3)GlcNAc(b1-3)Gal(b1-4)GlcNAc(b1-6)]Man(a1-6)[Gal(b1-3)GlcNAc(b1-3)Gal(b1-4)GlcNAc(b1-2)Man(a1-3)]Man(b1-4)GlcNAc(b1-4)[Fuc(a1-6)]GlcNAc
# Procedure, shortened: as §1
# [15] = molecular target: Gal(b1-4)GlcNAc(b1-3)Gal(b1-4)GlcNAc(b1-3)Gal(b1-4)GlcNAc(b1-2)Man(a1-3)[Gal(b1-4)GlcNAc(b1-3)Gal(b1-4)GlcNAc(b1-3)Gal(b1-4)GlcNAc(b1-2)Man(a1-6)]Man(b1-4)GlcNAc(b1-4)[Fuc(a1-6)]GlcNAc
# Procedure, shortened: as §1
# [16] = molecular target: Gal(b1-4)GlcNAc(b1-3)Gal(b1-4)GlcNAc(b1-3)Gal(b1-4)GlcNAc(b1-3)Gal(b1-4)GlcNAc(b1-3)Gal(b1-4)GlcNAc(b1-2)[Gal(b1-4)GlcNAc(b1-3)Gal(b1-4)GlcNAc(b1-3)Gal(b1-4)GlcNAc(b1-3)Gal(b1-4)GlcNAc(b1-3)Gal(b1-4)GlcNAc(b1-6)]Man(a1-6)[Gal(b1-4)GlcNAc(b1-3)Gal(b1-4)GlcNAc(b1-3)Gal(b1-4)GlcNAc(b1-3)Gal(b1-4)GlcNAc(b1-3)Gal(b1-4)GlcNAc(b1-2)Man(a1-3)]Man(b1-4)GlcNAc(b1-4)[Fuc(a1-6)]GlcNAc
# Procedure, shortened: as §1
# [17] = molecular target: Gal(b1-4)GlcNAc(b1-3)Gal(b1-4)GlcNAc(b1-3)Gal(b1-4)GlcNAc(b1-3)Gal(b1-4)GlcNAc(b1-3)Gal(b1-4)GlcNAc(b1-3)Gal(b1-4)GlcNAc(b1-2)Man(a1-3)[Gal(b1-4)GlcNAc(b1-3)Gal(b1-4)GlcNAc(b1-3)Gal(b1-4)GlcNAc(b1-3)Gal(b1-4)GlcNAc(b1-3)Gal(b1-4)GlcNAc(b1-3)Gal(b1-4)GlcNAc(b1-2)Man(a1-6)]Man(b1-4)GlcNAc(b1-4)GlcNAc
# Procedure, shortened: as §1
# [18] = molecular target: Gal(b1-4)GlcNAc(b1-3)Gal(b1-4)[Fuc(a1-3)]GlcNAc(b1-3)Gal(b1-4)[Fuc(a1-3)]GlcNAc
# Procedure, shortened: as §1
# Gal(b1-6)Gal = molecular target: Gal(b1-6)Gal
# Procedure, shortened: as §1
# Gal3S(b1-4)GlcNAc = molecular target: Gal3S(b1-4)GlcNAc
# Procedure, shortened: as §1
# Gal3S6S(b1-4)GlcNAc = molecular target: Gal3S6S(b1-4)GlcNAc
# Procedure, shortened: as §1
# Gal6S(b1-4)Glc = molecular target: Gal6S(b1-4)Glc
# Procedure, shortened: as §1
# GalNAc(b1-3)GalNAc = molecular target: GalNAc(b1-3)GalNAc
# Procedure, shortened: as §1
# GalNAc(b1-3)GlcNAc = molecular target: GalNAc(b1-3)GlcNAc
# Procedure, shortened: as §1
# GalNAc(b1-4)Gal(b1-4)Glc = molecular target: GalNAc(b1-4)Gal(b1-4)Glc
# Procedure, shortened: as §1
# GalNAc(b1-4)GlcNAc = molecular target: GalNAc(b1-4)GlcNAc
# Procedure, shortened: as §1
# GalNAc(b1-4)GlcNAc6S = molecular target: GalNAc(b1-4)GlcNAc6S
# Procedure, shortened: as §1
binder,measurement,setting,value
B1,glycan array binding signal (z-score),[1],4.3
same,glycan array binding signal (z-score),[2],-1.02
same,glycan array binding signal (z-score),[3],3.02
same,glycan array binding signal (z-score),[4],2.95
same,glycan array binding signal (z-score),[5],-0.19
same,glycan array binding signal (z-score),[6],2.99
same,glycan array binding signal (z-score),[7],-0.513
same,glycan array binding signal (z-score),[8],-0.038
same,glycan array binding signal (z-score),[9],-0.009
same,glycan array binding signal (z-score),[10],-1.15
same,glycan array binding signal (z-score),[11],0.402
same,glycan array binding signal (z-score),Gal(a1-3)Gal,-0.172
same,glycan array binding signal (z-score),[12],-0.45
same,glycan array binding signal (z-score),Gal(b1-3)GlcNAc,-0.226
same,glycan array binding signal (z-score),[13],0.425
same,glycan array binding signal (z-score),[14],3.27
same,glycan array binding signal (z-score),[15],2.68
same,glycan array binding signal (z-score),[16],2.67
same,glycan array binding signal (z-score),[17],1.21
same,glycan array binding signal (z-score),[18],-0.565
same,glycan array binding signal (z-score),Gal(b1-6)Gal,-0.589
same,glycan array binding signal (z-score),Gal3S(b1-4)GlcNAc,1.21
same,glycan array binding signal (z-score),Gal3S6S(b1-4)GlcNAc,0.23
same,glycan array binding signal (z-score),Gal6S(b1-4)Glc,-0.3
same,glycan array binding signal (z-score),GalNAc(b1-3)GalNAc,-0.453
same,glycan array binding signal (z-score),GalNAc(b1-3)GlcNAc,-0.162
same,glycan array binding signal (z-score),GalNAc(b1-4)Gal(b1-4)Glc,1.03
same,glycan array binding signal (z-score),GalNAc(b1-4)GlcNAc,0.482
same,glycan array binding signal (z-score),GalNAc(b1-4)GlcNAc6S,0.16
